According to the supplement of paper PMC10849652:
About 7,900 targets were measured; listed, in parts, are those with a hit and a random draw of the rest. About 0.6% of all pairs of compound and target were hits.

compound: CS(=O)(=O)N1CCN(Cc2cc3nc(-c4cccc5[nH]ncc45)nc(N4CCOCC4)c3s2)CC1 [pictilisib]; assay: log2 fold change, soluble protein after heating vs DMSO (PISA); higher = thermal stabilisation; K562 cells, 10 uM, 30 min; active = over 0.2 and 3.5 SD of the protein, either way, in both replicates (recomputed)
Summary of the method: (§1)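 Quantification of soluble protein used TMTpro 16plex LC-MS/MS, with channel sums equalised. Samples were the supernatant after 21,000xg for 90 min of pooled aliquots from K562 cells (2×10^6 cells/mL) treated with 10 μM compound for 30 min, heated for 3 min over 48°C-58°C, and extracted in PBS with 0.5% NP-40 at 4°C. Values, from duplicates, describe thermal stability against control samples on a log2 fold-change scale.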

Chain of UniProt Q9UHP3 (Q9UHP3 whole entry, looked up): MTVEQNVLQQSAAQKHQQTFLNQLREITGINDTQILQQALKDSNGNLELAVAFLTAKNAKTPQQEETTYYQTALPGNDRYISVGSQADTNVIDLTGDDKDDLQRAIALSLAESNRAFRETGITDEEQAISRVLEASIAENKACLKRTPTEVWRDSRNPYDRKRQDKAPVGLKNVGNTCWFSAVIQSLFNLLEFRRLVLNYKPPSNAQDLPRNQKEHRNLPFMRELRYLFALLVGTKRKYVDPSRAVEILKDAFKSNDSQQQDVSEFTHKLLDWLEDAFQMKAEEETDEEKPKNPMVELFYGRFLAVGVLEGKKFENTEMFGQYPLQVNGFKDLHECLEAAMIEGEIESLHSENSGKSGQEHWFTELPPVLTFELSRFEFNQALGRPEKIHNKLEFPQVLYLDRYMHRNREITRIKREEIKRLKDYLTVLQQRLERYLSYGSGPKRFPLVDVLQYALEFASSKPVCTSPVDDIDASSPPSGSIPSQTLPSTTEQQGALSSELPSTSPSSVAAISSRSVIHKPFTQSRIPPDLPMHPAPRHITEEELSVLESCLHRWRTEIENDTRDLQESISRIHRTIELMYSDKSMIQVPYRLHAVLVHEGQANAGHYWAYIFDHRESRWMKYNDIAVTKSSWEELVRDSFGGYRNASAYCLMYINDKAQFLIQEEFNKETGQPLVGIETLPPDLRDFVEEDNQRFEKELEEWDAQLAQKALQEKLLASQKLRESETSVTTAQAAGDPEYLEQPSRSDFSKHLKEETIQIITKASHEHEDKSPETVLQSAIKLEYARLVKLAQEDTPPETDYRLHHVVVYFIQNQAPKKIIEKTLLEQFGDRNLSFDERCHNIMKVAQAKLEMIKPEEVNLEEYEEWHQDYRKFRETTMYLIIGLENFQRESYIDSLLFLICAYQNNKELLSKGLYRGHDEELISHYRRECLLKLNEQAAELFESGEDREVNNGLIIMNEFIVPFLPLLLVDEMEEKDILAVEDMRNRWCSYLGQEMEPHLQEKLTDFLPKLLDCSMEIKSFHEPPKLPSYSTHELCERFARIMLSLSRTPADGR
Chain of UniProt Q86UV5 (Q86UV5 whole entry, looked up): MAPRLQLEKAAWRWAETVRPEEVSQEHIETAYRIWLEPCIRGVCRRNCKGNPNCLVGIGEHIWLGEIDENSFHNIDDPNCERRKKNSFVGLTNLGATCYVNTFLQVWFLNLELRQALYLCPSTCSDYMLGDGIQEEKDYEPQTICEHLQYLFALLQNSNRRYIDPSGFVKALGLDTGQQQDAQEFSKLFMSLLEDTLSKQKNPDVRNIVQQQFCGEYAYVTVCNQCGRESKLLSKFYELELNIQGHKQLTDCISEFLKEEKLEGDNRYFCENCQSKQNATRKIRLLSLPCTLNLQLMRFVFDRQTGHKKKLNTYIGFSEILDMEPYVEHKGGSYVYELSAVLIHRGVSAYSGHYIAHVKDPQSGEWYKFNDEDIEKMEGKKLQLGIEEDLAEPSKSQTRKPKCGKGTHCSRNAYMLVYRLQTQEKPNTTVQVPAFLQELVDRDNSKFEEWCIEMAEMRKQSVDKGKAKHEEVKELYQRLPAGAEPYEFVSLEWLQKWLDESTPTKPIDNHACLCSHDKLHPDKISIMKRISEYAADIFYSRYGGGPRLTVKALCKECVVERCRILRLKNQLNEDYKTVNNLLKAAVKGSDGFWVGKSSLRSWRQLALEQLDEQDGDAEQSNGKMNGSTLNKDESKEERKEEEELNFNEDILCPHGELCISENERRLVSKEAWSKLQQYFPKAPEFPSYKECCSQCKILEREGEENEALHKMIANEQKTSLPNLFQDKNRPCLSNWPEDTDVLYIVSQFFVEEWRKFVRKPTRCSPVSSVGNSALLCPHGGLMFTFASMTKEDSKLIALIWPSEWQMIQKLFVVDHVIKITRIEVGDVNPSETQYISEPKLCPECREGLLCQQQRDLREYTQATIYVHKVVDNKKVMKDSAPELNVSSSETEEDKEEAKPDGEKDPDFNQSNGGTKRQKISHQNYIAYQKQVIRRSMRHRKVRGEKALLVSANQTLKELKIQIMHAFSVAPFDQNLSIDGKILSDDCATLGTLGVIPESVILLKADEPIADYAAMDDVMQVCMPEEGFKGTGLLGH
Chain of UniProt Q9H269 (Q9H269 whole entry, looked up): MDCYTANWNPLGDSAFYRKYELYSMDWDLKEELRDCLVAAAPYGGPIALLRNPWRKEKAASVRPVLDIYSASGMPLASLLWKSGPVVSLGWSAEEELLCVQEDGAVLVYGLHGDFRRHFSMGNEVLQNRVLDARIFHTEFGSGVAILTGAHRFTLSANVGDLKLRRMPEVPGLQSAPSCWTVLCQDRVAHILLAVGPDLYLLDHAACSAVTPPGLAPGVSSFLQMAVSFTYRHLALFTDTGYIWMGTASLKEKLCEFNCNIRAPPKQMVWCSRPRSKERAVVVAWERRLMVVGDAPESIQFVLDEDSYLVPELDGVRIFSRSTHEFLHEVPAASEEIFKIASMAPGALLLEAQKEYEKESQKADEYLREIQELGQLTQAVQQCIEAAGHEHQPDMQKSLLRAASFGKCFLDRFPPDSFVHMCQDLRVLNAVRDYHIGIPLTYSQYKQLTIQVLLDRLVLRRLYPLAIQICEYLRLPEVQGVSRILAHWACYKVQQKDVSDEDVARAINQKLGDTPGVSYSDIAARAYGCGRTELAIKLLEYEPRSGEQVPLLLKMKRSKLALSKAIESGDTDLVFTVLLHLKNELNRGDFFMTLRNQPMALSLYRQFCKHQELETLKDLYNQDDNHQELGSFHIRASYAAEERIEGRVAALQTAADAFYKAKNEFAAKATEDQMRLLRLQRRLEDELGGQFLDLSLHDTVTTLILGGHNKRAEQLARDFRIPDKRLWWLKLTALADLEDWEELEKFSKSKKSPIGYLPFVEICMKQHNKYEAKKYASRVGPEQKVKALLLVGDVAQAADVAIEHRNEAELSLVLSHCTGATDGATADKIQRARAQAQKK
Chain of UniProt O14980 (O14980 whole entry, looked up): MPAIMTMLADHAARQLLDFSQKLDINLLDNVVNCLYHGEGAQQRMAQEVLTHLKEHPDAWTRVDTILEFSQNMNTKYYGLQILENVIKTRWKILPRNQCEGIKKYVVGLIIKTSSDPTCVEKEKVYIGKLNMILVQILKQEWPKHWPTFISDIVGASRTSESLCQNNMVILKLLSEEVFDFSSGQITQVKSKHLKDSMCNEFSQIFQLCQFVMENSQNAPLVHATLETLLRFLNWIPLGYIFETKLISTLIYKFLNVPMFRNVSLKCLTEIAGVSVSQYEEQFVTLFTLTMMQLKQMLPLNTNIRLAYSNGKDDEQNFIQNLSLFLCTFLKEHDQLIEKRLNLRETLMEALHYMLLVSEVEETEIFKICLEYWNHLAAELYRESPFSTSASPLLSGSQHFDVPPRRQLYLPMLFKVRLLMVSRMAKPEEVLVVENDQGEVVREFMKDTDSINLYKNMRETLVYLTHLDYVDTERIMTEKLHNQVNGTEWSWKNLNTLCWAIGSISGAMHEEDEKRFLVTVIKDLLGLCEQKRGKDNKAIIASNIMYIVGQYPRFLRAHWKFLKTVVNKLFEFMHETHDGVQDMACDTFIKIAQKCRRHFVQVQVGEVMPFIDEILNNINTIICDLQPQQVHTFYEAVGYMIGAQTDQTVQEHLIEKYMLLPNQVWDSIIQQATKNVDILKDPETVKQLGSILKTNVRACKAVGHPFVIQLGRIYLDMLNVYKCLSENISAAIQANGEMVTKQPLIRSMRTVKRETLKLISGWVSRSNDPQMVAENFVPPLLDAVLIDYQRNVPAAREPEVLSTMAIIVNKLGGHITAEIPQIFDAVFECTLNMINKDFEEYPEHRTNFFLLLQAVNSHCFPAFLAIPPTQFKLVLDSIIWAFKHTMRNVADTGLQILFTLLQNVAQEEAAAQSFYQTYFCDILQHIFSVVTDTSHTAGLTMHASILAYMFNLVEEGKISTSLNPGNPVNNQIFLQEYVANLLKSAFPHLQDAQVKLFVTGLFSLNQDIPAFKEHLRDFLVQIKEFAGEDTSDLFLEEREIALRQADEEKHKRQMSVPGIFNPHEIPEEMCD
Chain of UniProt P21796 (P21796 whole entry, looked up): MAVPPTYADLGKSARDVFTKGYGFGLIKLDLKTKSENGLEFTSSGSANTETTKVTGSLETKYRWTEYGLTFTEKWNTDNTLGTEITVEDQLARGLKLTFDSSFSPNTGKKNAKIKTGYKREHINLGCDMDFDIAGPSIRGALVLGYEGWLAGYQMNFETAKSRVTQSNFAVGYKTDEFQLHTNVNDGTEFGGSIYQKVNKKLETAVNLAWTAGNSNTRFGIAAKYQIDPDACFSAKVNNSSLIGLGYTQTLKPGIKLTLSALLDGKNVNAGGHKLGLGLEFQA
Chain of UniProt Q9NQH7 (Q9NQH7 whole entry, looked up): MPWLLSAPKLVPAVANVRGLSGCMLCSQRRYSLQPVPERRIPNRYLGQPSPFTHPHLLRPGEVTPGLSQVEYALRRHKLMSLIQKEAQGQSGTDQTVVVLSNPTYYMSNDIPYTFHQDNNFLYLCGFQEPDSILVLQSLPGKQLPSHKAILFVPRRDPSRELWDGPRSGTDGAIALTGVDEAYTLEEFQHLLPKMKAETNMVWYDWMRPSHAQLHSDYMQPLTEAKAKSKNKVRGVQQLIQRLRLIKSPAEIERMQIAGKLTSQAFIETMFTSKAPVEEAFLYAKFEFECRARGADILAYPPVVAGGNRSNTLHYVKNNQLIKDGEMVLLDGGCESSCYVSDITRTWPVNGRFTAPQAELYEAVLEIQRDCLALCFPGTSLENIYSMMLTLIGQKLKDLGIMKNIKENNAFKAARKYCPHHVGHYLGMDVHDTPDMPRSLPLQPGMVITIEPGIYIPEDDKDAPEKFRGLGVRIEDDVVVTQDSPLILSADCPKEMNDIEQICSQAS
Chain of UniProt P51809 (P51809 whole entry, looked up): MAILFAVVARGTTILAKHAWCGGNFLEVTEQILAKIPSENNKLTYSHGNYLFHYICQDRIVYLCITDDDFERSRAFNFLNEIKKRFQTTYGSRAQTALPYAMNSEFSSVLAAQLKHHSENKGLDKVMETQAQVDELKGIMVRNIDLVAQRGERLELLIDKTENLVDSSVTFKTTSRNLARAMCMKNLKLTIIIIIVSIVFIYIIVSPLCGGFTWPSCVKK

Target	log2 fold change
TSG101 (UniProt Q99816)	0.025 (inactive)
VTA1 (UniProt Q9NP79)	0.006 (inactive)
VDAC1 (UniProt P21796)	0.002 (inactive)
WASHC2C, A0A096LPC5	0.048 (inactive)
VTI1B (UniProt Q9UEU0)	0.061 (inactive)
UBE2Q1 (UniProt Q7Z7E8)	0.039 (inactive)
TMEM106B (UniProt Q9NUM4)	0.027 (inactive)
TMEM164 (UniProt Q5U3C3)	0.008 (inactive)
USP48 isoform 8 (UniProt Q86UV5)	0.016 (inactive)
USP15 (UniProt Q9Y4E8)	-0.027 (inactive)
UFD1 isoform 1 (UniProt Q92890)	-0.037 (inactive)
WDR46 (UniProt O15213)	-0.052 (inactive)
USP14 (UniProt P54578)	0.026 (inactive)
XPNPEP3 (UniProt Q9NQH7)	0.027 (inactive)
UCHL5 (UniProt Q9Y5K5)	0.012 (inactive)
VPS16 (UniProt Q9H269)	-0.044 (inactive)
VAMP7 (UniProt P51809)	-0.001 (inactive)
XPO1 (UniProt O14980)	-0.071 (inactive)

Target	log2 fold change
TNFRSF10A (UniProt O00220)	0.304 (active)
UBLCP1 (UniProt Q8WVY7)	0.028 (inactive)
TMEM189-UBE2V1 (UniProt I3L0A0)	-0.026 (inactive)
WASH2P (UniProt Q6VEQ5)	0.053 (inactive)
VTI1A (UniProt Q96AJ9)	-0.022 (inactive)
TNNC2 (UniProt P02585)	0.025 (inactive)
TMEM223 (UniProt A0PJW6)	-0.007 (inactive)
U2AF1 isoform 2 (UniProt Q01081)	0.069 (inactive)
XRCC5 (UniProt P13010)	-0.047 (inactive)
TNPO1 (UniProt Q92973)	-0.02 (inactive)
VPS52 (UniProt Q8N1B4)	-0.02 (inactive)
TMEM263 (UniProt Q8WUH6)	-0.208 (inactive)
USP25 isoform 3 (UniProt Q9UHP3)	0.018 (inactive)
VPS50 (UniProt Q96JG6)	-0.003 (inactive)
UBAP1 isoform 4 (UniProt Q9NZ09)	-0.005 (inactive)
TNPO2 (UniProt O14787)	-0.076 (inactive)
VPS18 (UniProt Q9P253)	-0.07 (inactive)
TRIM28 (UniProt Q13263)	0.033 (inactive)

compound: CS(=O)(=O)c1ccc(-c2cnc(N)c(C(=O)Nc3ccccc3)n2)cc1; assay: as above
Summary of the method: as §1

Target	log2 fold change
TSG101 (UniProt Q99816)	0.035 (inactive)
VTA1 (UniProt Q9NP79)	0.032 (inactive)
VDAC1 (UniProt P21796)	0 (inactive)
WASHC2C, A0A096LPC5	-0.078 (inactive)
VTI1B (UniProt Q9UEU0)	0.022 (inactive)
UBE2Q1 (UniProt Q7Z7E8)	0 (inactive)
TMEM106B (UniProt Q9NUM4)	-0.024 (inactive)
TMEM164 (UniProt Q5U3C3)	0 (inactive)
USP48 isoform 8 (UniProt Q86UV5)	0.03 (inactive)
USP15 (UniProt Q9Y4E8)	0.04 (inactive)
UFD1 isoform 1 (UniProt Q92890)	-0.029 (inactive)
WDR46 (UniProt O15213)	-0.05 (inactive)
USP14 (UniProt P54578)	0.006 (inactive)
XPNPEP3 (UniProt Q9NQH7)	0.06 (inactive)
UCHL5 (UniProt Q9Y5K5)	0.023 (inactive)
VPS16 (UniProt Q9H269)	0.035 (inactive)
VAMP7 (UniProt P51809)	0.021 (inactive)
XPO1 (UniProt O14980)	-0.016 (inactive)

Target	log2 fold change
TNFRSF10A (UniProt O00220)	-0.008 (inactive)
UBLCP1 (UniProt Q8WVY7)	0.063 (inactive)
TMEM189-UBE2V1 (UniProt I3L0A0)	0.063 (inactive)
WASH2P (UniProt Q6VEQ5)	-0.002 (inactive)
VTI1A (UniProt Q96AJ9)	-0.007 (inactive)
TNNC2 (UniProt P02585)	-0.004 (inactive)
TMEM223 (UniProt A0PJW6)	-0.008 (inactive)
U2AF1 isoform 2 (UniProt Q01081)	-0.046 (inactive)
XRCC5 (UniProt P13010)	0.037 (inactive)
TNPO1 (UniProt Q92973)	-0.008 (inactive)
VPS52 (UniProt Q8N1B4)	-0.001 (inactive)
TMEM263 (UniProt Q8WUH6)	0.03 (inactive)
USP25 isoform 3 (UniProt Q9UHP3)	0.042 (inactive)
VPS50 (UniProt Q96JG6)	0.012 (inactive)
UBAP1 isoform 4 (UniProt Q9NZ09)	-0.003 (inactive)
TNPO2 (UniProt O14787)	0.019 (inactive)
VPS18 (UniProt Q9P253)	-0.008 (inactive)
TRIM28 (UniProt Q13263)	-0.001 (inactive)
